Compound activity as filed in PubChem BioAssay.
Sampled rows, rich in hits. Any-hit rate of the full collection: about 15%.
HCMV inh: human cytomegalovirus inhibition; hit rate 4.5% among 410,000; activity change, negative = inhibition, % at 57.5 µM; HFF cells, HCMV-luciferase reporter, 72 h; stronger effect = lower value; in the data active means activity change below about -60%; inconclusive means no clear call, values can overlap the other calls; inactive means above about -39%; further: on the % scale 0 is the no-effect control and ±100 the full control effect
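After 16 h attachment at 37C, HFF cells received test compound and HCMV-luciferase (1 PFU/cell); reporter luminescence read 72 h later, data normalized against buffer-only and known inhibitor Salinomycin.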
Pf growth 96h: P. falciparum growth inhibition at 96 hours | P. falciparum luciferase reporter growth, 96 h | Potency, µM (series often up to 28.7 µM), for the others: at the highest dose activity change, negative = inhibition, actives largely listed as inhibitors | hit rate 6.9% among 320,000 | AID 504834; further: potency means the concentration at half of the fitted maximal effect; on the % scale 0 is the no-effect control and ±100 the full control effect
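Two-generation exposure (96 h) targets delayed-death phenotype. Reporter parasites carrying integrated firefly luciferase, in red cells at 2% hematocrit and 0.05% parasitemia final, kept at 37 C, 5% CO2; luminescence loss indicates inhibition.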
SARS PLP yeast: SARS-CoV PLP inhibition in yeast; S. cerevisiae expressing SARS-CoV PLpro, growth rescue; Potency, µM (series often up to 32.9 µM), for inactives: at the top dose activity, positive = growth rescue, most hits filed as activators; hit rate 0.19% among 330,000; calls by dose curve; further: potency means the concentration at half of the fitted maximal effect; 0% is about no effect; nearly all actives have a fitted effect of over 55% in size
Sm TGR block: inhibitors of Schistosoma mansoni thioredoxin glutathione reductase | hit rate 3% among 360,000 | purified TGR, DTNB reduction, TNB absorbance 405 nm | Potency, µM (top dose mostly 114 µM), without a hit: at the top dose activity change, negative = inhibition, actives largely listed as inhibitors | Q962Y6; further: potency means the concentration at half of the fitted maximal effect; on the % scale 0 is the no-effect control and ±100 the full control effect; nearly all actives have a fitted effect of over 60% in size
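Kinetic colorimetric format: TGR-catalysed, NADPH-driven DTNB reduction monitored via TNB absorbance. Enzyme dispensed at 20 nM; compound exposure 15 min at room temperature before reaction start.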
Pf growth 48h: P. falciparum growth inhibition at 48 hours (one generation) | P. falciparum luciferase growth in erythrocytes, 48 h | Potency, µM (highest dose often 28.7 µM), for the others: at the top dose activity change, negative = inhibition, most hits filed as inhibitors | hit rate 5.9% among 310,000 | AID 504832; further: potency means the concentration at half of the fitted maximal effect; on the % scale 0 is the no-effect control and ±100 the full control effect
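Luciferase-expressing P. falciparum in infected erythrocytes (2% hematocrit, 0.1% parasitemia final) in RPMI 1640/0.5% Albumax were exposed to compound for 48 hours at 37 C, 5% CO2; growth read as luminescence.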
HCV inhibitor: HCV inhibition; Huh7.5.1 HCVcc-Cre infection, luciferase reporter, 44 h; Potency, µM (series often up to 41.8 µM), for inactives: at the highest dose activity change, negative = inhibition, most hits filed as inhibitors; hit rate 3.4% among 340,000; AID 651820; further: potency means the concentration at half of the fitted maximal effect; on the % scale 0 is the no-effect control and ±100 the full control effect
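Whole-lifecycle infectious HCVcc-Cre system; cells 1,000/well, compound then virus (~0.5 moi) added 4 h after plating, 44 h culture. Luciferase read 15 sec following 15 min substrate incubation, room temp.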
Starred values were filed as active, the others as inactive; ? = inconclusive; . = not tested or not shown. Unless noted, the call rests on the fitted dose curve; in most records, active means well fitted curve in the direction sought with a large enough effect; inconclusive means small, poorly fitted or top-dose-only effect, or another doubt; inactive means no such curve, though single readings can be large; an effect the other way counts as inactive or inconclusive.

SMILES | HCMV inh | Pf growth 96h | SARS PLP yeast | Sm TGR block | Pf growth 48h | HCV inhibitor
C=CC[C@@H](CC(=O)N[C@H](CO)Cc1ccccc1)C(=O)NC[C@H](OC(=O)[C@@H](CC=C)Cc1ccc(F)cc1)c1ccccc1 | -31.9 | . | 2.1% | . | . | ?
CCOC(=O)[C@]12CCCC=C1N(Cc1ccco1)C(=O)[C@H](CC(=O)NCc1cccc3ccccc13)C2 | -33.5 | . | . | . | . | .
COc1ccc2c3n(nc2c1)C(C)CN=C3c1ccc(Cl)cc1 (stereo unspecified) | 34.5 | . | . | . | . | .
Cc1ccc(S(=O)(=O)N(C)c2ccc(C(=O)NCc3cccnc3)cc2)cc1 | -39.1 | ? | -5.6% | -18.6% | ? | 2.1%
O=C(O)CCCN1C(=O)C(=O)/C(=C(/O)c2ccccc2)C1/C=C/c1ccccc1 (stereo unspecified) | -19.3 | 64.3% | -0.1% | 0.0% | 21.2% | 3.1%
CCN(CC)c1nc2c(S(=O)(=O)c3ccccc3)nnn2c2ccc(Cl)cc12 | -76.3* | . | . | 0.8% | . | .
N#Cc1c([N+](=O)[O-])cc([N+](=O)[O-])cc1S(=O)(=O)Cc1ccccc1 | -99.0* | -3.9% | 11.8% | 0.355µM* | -10.4% | 10µM*
COc1cccc(CNC(=O)Cn2c(=O)c3cccn3c3ccccc32)c1 | -65.7* | -1.9% | 2.6% | -0.6% | -16.3% | -0.6%
Cc1ccc(CNC(=O)c2cc3cc(Br)ccc3oc2=N)cc1 | 30.5 | 23.3% | -3.9% | -17.7% | 4.8% | 21.2%
COc1ccc(NC(=O)CC2Sc3ncnn3C2=O)cc1 (stereo unspecified) | 11.4 | ? | -94.2% | 0.631µM* | 21.5% | 5.8%
Cc1ccc(N=C2NC(=O)/C(=C/c3cccn3C)S2)cc1 | -39.6 | ? | -1.4% | -7.6% | 95.2% | -16.5%
O=C(Nc1ccc2oc(-c3cccc(Cl)c3Cl)nc2c1)c1cccc(Br)c1 | -74.4* | . | . | -8.0% | . | .
Cc1cccc(C)c1NC(=O)CSc1nc(-c2cccs2)cc(C(F)(F)F)n1 | ? | . | . | -2.4% | . | .
CCNc1nc(NC(C)C)nc(NC(C)(C)C)n1 | -32.4 | ? | -0.7% | . | 3.29µM* | ?
NC(=O)[C@H](Cc1cc2ccccc2s1)NC(=O)[C@@H]1CC2(CC(c3cccc(NC(=O)[C@@H]4CCC(=O)N4)c3)=NO2)CN1C(=O)/C=C/c1c(F)cccc1Cl (stereo partly specified) | . | 2.94µM* | -6.5% | -20.5% | 4.15µM* | -11.0%
Cc1nc(C(F)(F)F)ccc1C(=O)Nc1ccc(C(F)(F)F)cn1 | -34.1 | -18.9% | -0.2% | -1.3% | 26.3% | -24.5%
COc1ccc2c(c1)OC[C@H]1[C@H]2N2C(=O)c3cc(C)ccc3NC(=O)[C@@]2(C)[C@H]1c1ccccc1 | . | . | -1.3% | . | . | ?
NCCCn1c(C(=O)c2cc(Cl)c(N)c(Cl)c2)c2ccccc2[n+]1[O-] | 69.5 | ? | 2.5% | 35.5µM* | ? | ?
COc1ccc(NC(=O)CN2CCCCC2)cc1S(=O)(=O)N1CCCCC1 | 9.6 | . | -0.8% | . | . | 5.4%
COc1ccc(N/C=C2\CCOC2=O)cc1 | 3.9 | 10.6% | 3.8% | -10.7% | 12.4% | 16.5%
O=C(N/N=C/c1cccnc1)c1ccc2c(c1)OCCO2 | 2.9 | 45.6% | -7.1% | 2.3% | 77.9% | 9.8%
O=C(COc1ccc2c(-c3ccccc3)cc(=O)oc2c1)Nc1ccc(CCO)cc1 | -67.7* | 29.9% | 13.0% | -6.0% | 29.5% | 7.08µM*
COc1cc(S(=O)(=O)NCCOC23CC4CC(CC(C4)C2)C3)c(OC)cc1Cl | -63.3* | 104.6% | -7.0% | -8.9% | ? | ?
COc1cc(-c2cc(C(=O)Nc3ccc(S(N)(=O)=O)cc3)c3ccccc3n2)cc(OC)c1OC | 16.7 | ? | 4.3% | 6.1% | ? | ?
CC[C@H](C)Cc1cn([C@@H](CCCCNC(=O)OC(C)(C)C)C(=O)NCCCCCCCCCCC(=O)N2CCN(C(=O)OC(C)(C)C)CC2)nn1 | 21.1 | 1.04µM* | 0.8% | -2.0% | 2.08µM* | ?
